Reference: publication PMC10726135, “HNF4α isoforms regulate the circadian balance between carbohydrate and lipid metabolism in the liver”
In all, about 18,000 sequences were measured (“log2 normalized intensity”: median about 0.36, highest 2% from about 7.3 on). What follows is part of a selection rich in the highest values, with near analogues and random picks from the rest.

Target: T1, HNF4alpha8 (COS-7 nuclear extract) (Homo sapiens, UniProt P41235-5 1-452)
T1 sequence: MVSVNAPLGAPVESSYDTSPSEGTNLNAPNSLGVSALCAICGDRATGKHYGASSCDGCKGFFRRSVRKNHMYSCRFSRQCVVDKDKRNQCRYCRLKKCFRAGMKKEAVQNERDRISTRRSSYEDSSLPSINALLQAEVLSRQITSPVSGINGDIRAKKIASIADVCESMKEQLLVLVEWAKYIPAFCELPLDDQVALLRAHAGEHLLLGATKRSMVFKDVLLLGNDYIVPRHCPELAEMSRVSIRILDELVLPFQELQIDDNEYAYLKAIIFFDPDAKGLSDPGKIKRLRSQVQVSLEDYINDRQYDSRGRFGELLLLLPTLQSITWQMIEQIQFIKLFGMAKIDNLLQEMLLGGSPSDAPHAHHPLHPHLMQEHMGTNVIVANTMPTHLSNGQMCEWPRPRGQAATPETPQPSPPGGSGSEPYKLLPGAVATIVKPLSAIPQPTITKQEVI
Assay: protein-binding microarray; COS-7 nuclear extract on double-stranded Agilent 4x180k PBM; binding buffer, salt, pH and temperature not given in the material; high values mean tight binding
Settings: chain copies: 2; label: 3' end of strand 1 on the slide; dsDNA, one strand shown
How it was run: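 Using CaPO4, COS-7 cells were transiently transfected with a human HNF4α isoform expression vector, and their nuclear extracts were applied to a custom Agilent SurePrint G3 4x180k double-stranded oligonucleotide array (~60 nt; ~44,000 test sequences in quadruplicate). Bound HNF4α was imaged at 2-µm resolution with an Agilent G2565CA scanner. Agilent software supplied the background-corrected, normalized gProcessedSignal that serves as the binding signal.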

Point of comparison: “CTGCTTTTGGAATTTGACCTCATTTGCTCCGCCTAGGGAGATTAGAGTATCGGTCGA”, binding signal 6.52 log2 normalized intensity. Against it:
- TGTCAGGAACAACTTCGGGAATCTGACCTTGCCTAGGGAGATTAGAGTATCGGTCGA — lower, 4.3 log2 normalized intensity
- GCTTACAACTCTAAGGGGGAAAGTCCACGTGCCTAGGGAGATTAGAGTATCGGTCGA — lower, 4.61 log2 normalized intensity
- CTCAACCTCCCCCTGGGGACAGGTGTTAATGCCTAGGGAGATTAGAGTATCGGTCGA — lower, 2.27 log2 normalized intensity
- CACGTGCAAAGTACAAAGTACAGAGATGGCGCCTAGGGAGATTAGAGTATCGGTCGA — lower, 3.78 log2 normalized intensity
- GGGTAACTGACCTTGTTGCCCACCCCCCAAGCCTAGGGAGATTAGAGTATCGGTCGA — lower, 5.8 log2 normalized intensity
- TCAATGGCCCCAGTGCACGTGCATGAGGCCGCCTAGGGAGATTAGAGTATCGGTCGA — lower, -0.475 log2 normalized intensity
- GGATCCTTGGAGGACCTTGGGTTCATTTTAGCCTAGGGAGATTAGAGTATCGGTCGA — lower, 2.86 log2 normalized intensity
- TTTTGCTCTGATCCTAGTCTTTGCCCCACTGCCTAGGGAGATTAGAGTATCGGTCGA — lower, 3.94 log2 normalized intensity
- ACTGCCCGCTGGCCTCCCCATCCTCATGACGCCTAGGGAGATTAGAGTATCGGTCGA — lower, 2.93 log2 normalized intensity
- CAAGCTGACAAACATGTATCAGTGATAGACGCCTAGGGAGATTAGAGTATCGGTCGA — lower, -0.0274 log2 normalized intensity
- TATGACCTTTGCTTTTCAAGATTTTACCTAGCCTAGGGAGATTAGAGTATCGGTCGA — lower, 2.72 log2 normalized intensity
- AATCGACCTTTAGCACCGTAAGAGAGTATTGCCTAGGGAGATTAGAGTATCGGTCGA — lower, 4.63 log2 normalized intensity
- CTTTAGCACCTTCATCCAAAGATGACCTTTGCCTAGGGAGATTAGAGTATCGGTCGA — higher, 8.24 log2 normalized intensity
- TAACTCCTTTGTGTGAATCGACCTTTAGCAGCCTAGGGAGATTAGAGTATCGGTCGA — lower, 6.42 log2 normalized intensity
- TCTTATTGCCTCATGTTTGCAGAATGGCTGGCCTAGGGAGATTAGAGTATCGGTCGA — lower, 0.617 log2 normalized intensity
- CCTTTGGACTGTCCTTTGCTAGATTCTTTCGCCTAGGGAGATTAGAGTATCGGTCGA — lower, 2.13 log2 normalized intensity
- ACTTTGGACTTGGGACTTTCGAGTTAATGCGCCTAGGGAGATTAGAGTATCGGTCGA — lower, 4.67 log2 normalized intensity
- GGACTTGGGACTTTCGAGTTAATGCTGGAGGCCTAGGGAGATTAGAGTATCGGTCGA — lower, 3.2 log2 normalized intensity
- GAGACTTTGGACTTTGGACTTGGGACTTTCGCCTAGGGAGATTAGAGTATCGGTCGA — higher, 9.81 log2 normalized intensity
- TTTGGACTTTGGACTTGGGACTTTCGAGTTGCCTAGGGAGATTAGAGTATCGGTCGA — higher, 8.22 log2 normalized intensity
- CTGGACTTTCCTTTGTTGGGAGACTTTTTAGCCTAGGGAGATTAGAGTATCGGTCGA — lower, 1.45 log2 normalized intensity
- ATAGCAAACACGATTGGATGGAAGGTCCTTGCCTAGGGAGATTAGAGTATCGGTCGA — lower, 0.748 log2 normalized intensity
- AATCAAACTGAACTTTGAAACAAGCCCATCGCCTAGGGAGATTAGAGTATCGGTCGA — lower, 3.87 log2 normalized intensity
- CAACCTCTCCAATGCTATGCTTTTATTTAAGCCTAGGGAGATTAGAGTATCGGTCGA — lower, -0.995 log2 normalized intensity
- CATCATAAACCCGATCCTTACTATTAGGTCGCCTAGGGAGATTAGAGTATCGGTCGA — lower, 1 log2 normalized intensity
- CTTGGCTGTGCTGCCCTTTGCCCTTTGGGAGCCTAGGGAGATTAGAGTATCGGTCGA — higher, 7.91 log2 normalized intensity
- CTGTGCTGCCCTTTGCCCTTTGGGAAGGGGGCCTAGGGAGATTAGAGTATCGGTCGA — higher, 6.59 log2 normalized intensity
- GGACTTTGGGCTGTGTTTTGCCCCTGCAGAGCCTAGGGAGATTAGAGTATCGGTCGA — lower, 4.12 log2 normalized intensity
- GAGAGTTTTCCTTGGCTGTGCTGCCCTTTGGCCTAGGGAGATTAGAGTATCGGTCGA — lower, 4.01 log2 normalized intensity
- TTTTCCTTGGCTGTGCTGCCCTTTGCCCTTGCCTAGGGAGATTAGAGTATCGGTCGA — higher, 8.52 log2 normalized intensity
- GGGTGGGGTGCTGCCTTTCCTGTGACTTTTGCCTAGGGAGATTAGAGTATCGGTCGA — lower, 2.09 log2 normalized intensity
- GCGTAGCCCAAAGGTCAGTCTGCAGCTAATGCCTAGGGAGATTAGAGTATCGGTCGA — lower, 3.36 log2 normalized intensity
- AGTAGGCACTATTATCCCCCTATCCCAAGAGCCTAGGGAGATTAGAGTATCGGTCGA — lower, 4.72 log2 normalized intensity
- CCTAAGCCTTATTATCTGCTTTTATGACCTGCCTAGGGAGATTAGAGTATCGGTCGA — lower, 3.51 log2 normalized intensity
- TTTGTTGCCTCTTTTCTGCTTTTGGAATTTGCCTAGGGAGATTAGAGTATCGGTCGA — lower, 3.37 log2 normalized intensity
- CCCCTCAGTTTTTCTCTTTTGACCTTTGGAGCCTAGGGAGATTAGAGTATCGGTCGA — higher, 9.54 log2 normalized intensity
- GCATGACCTCAACTCTCAGTTTGGCTCTTAGCCTAGGGAGATTAGAGTATCGGTCGA — lower, 0.116 log2 normalized intensity
- GCCTTATTATCTGCTTTTATGACCTTTGACGCCTAGGGAGATTAGAGTATCGGTCGA — higher, 8.05 log2 normalized intensity
- TGCCTCTTTTCTGCTTTTGGAATTTGACCTGCCTAGGGAGATTAGAGTATCGGTCGA — higher, 8.78 log2 normalized intensity
- CGCATTTCTGCTTCTTCTCATTCTTGGAATGCCTAGGGAGATTAGAGTATCGGTCGA — lower, 1.49 log2 normalized intensity
- ATTATCTGCTTTTATGACCTTTGACTGCAGGCCTAGGGAGATTAGAGTATCGGTCGA — higher, 7.32 log2 normalized intensity
- CTTTTCTGCTTTTGGAATTTGACCTCATTTGCCTAGGGAGATTAGAGTATCGGTCGA — higher, 7.55 log2 normalized intensity
- GTGCTTGGACCTGCTCTGTTTTCTTTCGGTGCCTAGGGAGATTAGAGTATCGGTCGA — lower, 1.24 log2 normalized intensity
- GGTGACCCCTCAGTTTTTCTCTTTTGACCTGCCTAGGGAGATTAGAGTATCGGTCGA — lower, 4.77 log2 normalized intensity
- CCCCACTTCCTGACTTGGCCTGAACCAGTTGCCTAGGGAGATTAGAGTATCGGTCGA — lower, 0.602 log2 normalized intensity
- TTAAGAACTGGAGTAAAGGTCACTCTTGCTGCCTAGGGAGATTAGAGTATCGGTCGA — lower, 3.94 log2 normalized intensity
- GTGTTTAATGTTTTCATTCTGATTTGCACAGCCTAGGGAGATTAGAGTATCGGTCGA — lower, 0.934 log2 normalized intensity
- CTCTCCAAGCCAGAAAGATGTTTGCCCCAAGCCTAGGGAGATTAGAGTATCGGTCGA — lower, 2.94 log2 normalized intensity
- GGTTGGCACGCTTAGGGAACAAAGGTCAGTGCCTAGGGAGATTAGAGTATCGGTCGA — higher, 7.22 log2 normalized intensity
- CGCCGCCTCTGCCTCTTGACCCCTTGGCCCGCCTAGGGAGATTAGAGTATCGGTCGA — lower, 5.9 log2 normalized intensity
- TTCCTGGCCTCTCTGCAAATTTGCCTTGTCGCCTAGGGAGATTAGAGTATCGGTCGA — lower, 0.448 log2 normalized intensity
- TGTTTGCACTGAGGAATGGAAGGACCTTGGGCCTAGGGAGATTAGAGTATCGGTCGA — lower, 2.07 log2 normalized intensity
- TTAGGGGTTAGGGTTAGGGTTAGGGTTACGGCCTAGGGAGATTAGAGTATCGGTCGA — lower, 1.17 log2 normalized intensity
